A selection: hits, their analogues and other compounds. The true share with any hit is near 7.3%.
HCMV inh: human cytomegalovirus inhibition | HFF cells, HCMV-luciferase reporter, 72 h; active compounds read low | activity change, negative = inhibition, % at 57.5 µM | 410,000 tested, 4.5% active | AID 1259415; in the data active = activity change below about -60%; inconclusive = no clear call, values can overlap the other calls; inactive = above about -39%
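Cell-based, HFFs, 1000 cells/well, 16 h 37C; cpds in DMSO + HCMV-luc, MOI 1 PFU/cell; 72 h 37C; OneGlo luminescence after 5 min RT; norm. to buffer vs Salinomycin 10uM.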
VACV mCherry inh: inhibitors of vaccinia virus infection (mCherry reporter signal); 310,000 tested, 0.63% active; Vaccinia virus mCherry reporter infection, fluorescence; Potency, µM (series often up to 36.5 µM), for inactives: at the highest dose activity change, negative = inhibition, hits mostly inhibitors; calls by dose curve; tested in A549 cells; note: potency is the fitted concentration of half-maximal effect; nearly all actives have a fitted effect of over 35% in size
Vaccinia Venus: inhibitors of vaccinia virus (Venus reporter); Vaccinia virus Venus reporter expression, fluorescence; Potency, µM (titrated, usually from 36.5 µM), inactives show at the highest dose activity change, negative = inhibition, usual class: inhibitors; 330,000 tested, 0.46% active; AID 720580; calls by dose curve; tested in A549 cells; note: potency is the fitted concentration of half-maximal effect; nearly all actives have a fitted effect of over 30% in size
FMDV antiviral: foot and mouth disease virus antiviral activity; FMDV antiviral cell-based qHTS; Potency, µM (titrated, usually from 57.9 µM), for inactives: at the highest dose activity change, negative = inhibition, actives largely listed as inhibitors; 410,000 tested, 1.2% active; calls by dose curve; tested in HEK293T cells; note: read-out not given here; potency is the fitted concentration of half-maximal effect; nearly all actives have a fitted effect of over 45% in size
HCV inhibitor: inhibitors of hepatitis C virus infection | AID 651820 | Potency, µM (series often up to 41.8 µM), inactives show top-dose activity change, negative = inhibition, most hits filed as inhibitors | Huh7.5.1 HCVcc-Cre infection, luciferase reporter, 44 h | 340,000 tested, 3.4% active; active = well fitted inhibition curve with a large enough effect; inconclusive = small, poorly fitted or top-dose-only effect, or another doubt; inactive = no such curve, though single readings can be large or run the other way; note: potency is the fitted concentration of half-maximal effect
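Antiviral activity was scored by luciferase reporter output from cells infected with HCVcc-Cre (~0.5 moi) in presence of compound, 44 h infection period, cells seeded 1,000/well 4 h prior.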
Starred values were filed as active, the others as inactive; i = inactive; ? = inconclusive; . = no result shown; + = active, no number; [ ] = another dose, or the depositor's remark. % is set by controls: 0 for no effect and ±100 for the full control effect.

SMILES	HCMV inh	VACV mCherry inh	Vaccinia Venus	FMDV antiviral	HCV inhibitor
Cc1ccc(NC(=O)CCS(=O)(=O)c2cc(Br)cc3c2N(C(=O)C2CC2)CC3)cc1	8	-16%	-5%	-12%	.
COc1ccccc1Oc1ccc(NC(=O)c2ccccc2C)cc1	-5	?	?	36%	?
O=C1C=C(Nc2ccc(F)cc2)c2ccccc2C1=O	34	?	-17%	?	?
COc1ccccc1-c1ccnc(-n2ncc(C(=O)N(C)C(C)c3ccon3)c2C2CC2)n1 (stereo unspecified)	.	-10%	2%	47%	.
COc1cc(CNS(=O)(=O)c2ccc3c(c2)CC(C)N3C(=O)C2CCC2)cc(OC)c1OC (stereo unspecified)	-31	.	.	?	10µM*
COc1ccc(Oc2ccc(NC(=O)c3ccccc3C)cc2)cc1	-85*	-29%	-25%	-14%	?
CCC(=O)Nc1nc(CC(=O)Nc2ccccc2)cs1	?	.	.	-13%	8%
O=C(CCn1c(=O)c2cccn2c2cccnc21)NCc1ccc(Cl)cc1	-34	-11%	-6%	2%	.
Cc1ccc(/C=[N+](/C)[O-])cc1	-24	-2%	-13%	-11%	16%
CC(C)CCNC(=O)c1cccc(Nc2nc3ccccc3n3nnnc23)c1	-81*	?	?	-22%	.
Cc1c(C(=O)NCc2ccc(C(C)C)cc2)sc(=O)n1Cc1ccc(S(=O)(=O)N(C)C)cc1	-68*	-5%	-28%	11µM*	.
O=c1[nH][nH]c(C(F)(F)F)c1C=NCc1cccs1	-65*	.	.	-26%	-5%
CCCN(CCC)CCCNC(=O)c1nn(C)c2c1CS(=O)(=O)c1ccccc1-2	-13	0%	-5%	14%	.
CCCC(=O)NC(c1ccc2c(c1)OCO2)c1cc(Cl)c2cccnc2c1O (stereo unspecified)	.	13µM*	?	-25%	1.1µM*
CCOC(=O)c1nc(S(C)(=O)=O)ncc1Cl	-70*	i	0%	.	?
Cc1ccc(-n2nc3cc(C)c(NC(=S)NC(=O)/C=C/c4ccco4)cc3n2)cc1	-25	-14%	-4%	13%	?
CCOc1ccc(-n2c(SCc3cc(=O)oc4cc(C)ccc34)nnc2-c2cccnc2)cc1	-65*	-26%	-19%	10%	?
O=C(c1ccco1)N1CCN(c2ncnc3scc(-c4cccs4)c23)CC1	?	.	.	22µM*	?
COc1ccccc1N1CCN(C(=O)CCCN2C(=O)c3cccc4cccc(c34)C2=O)CC1	8	11µM*	-27%	?	8.9µM*
CC1=NN(c2ccccc2)C(=O)/C1=C\c1cc(C)n(-c2cccnc2)c1C	-73*	i	-6%	9%	-24%
CCOc1ccc(CNC(=O)c2ccc(Sc3ccc(Cl)cc3)c(NC(C)=O)c2)cc1OC	2	-11%	-14%	?	13µM*
COc1ccc(-c2ccc(CN3C(CC(C)C)C(=O)N(Cc4cn(CCC5OCCO5)nn4)CCS3(=O)=O)cc2)cc1OC (stereo unspecified)	-62*	0%	-13%	-15%	.
O=C(Nc1ccc(S(=O)(=O)Nc2ccc(Cl)cc2)cc1)C1CCCO1 (stereo unspecified)	-24	.	.	2%	22µM*
CN(C(=O)COn1nnc2ccc(S(=O)(=O)N3CCOCC3)cc21)c1ccccc1	-22	-16%	-6%	-24%	11%
C/C(=N\NC(=O)C1COc2ccccc2O1)c1ccc(C)o1 (stereo unspecified)	7	-16%	-15%	11%	3%
SMILES	HCMV inh	VACV mCherry inh	Vaccinia Venus	FMDV antiviral	HCV inhibitor
CC(C)c1ccc(CN2C(=O)C(n3cccc3)c3ccccc32)cc1 (stereo unspecified)	-5	.	.	.	.
Cn1cc(C=O)c2cc(F)ccc21	4	-13%	-10%	2%	9%
Cc1ccc(C2=NCC(C)n3nc4ccccc4c32)cc1 (stereo unspecified)	-9	.	.	.	.
C/C(=N\Nc1nc(N2CCCCCC2)nc(N2CCCCCC2)n1)c1ccccc1	-66*	.	.	-22%	?
CSc1cccc(NC(=O)CN2CCN(Cc3ccccc3C)S2(=O)=O)c1	?	-1%	-10%	-1%	.
COc1ccc(NC(=O)CSc2nnnn2C2CC2)cc1S(=O)(=O)N1CCOCC1	-29	.	.	-15%	?
COCCCN(C(=O)c1ccco1)c1nc(-c2ccc(OC)cc2)cs1	46	-21%	-18%	-23%	?
CC(C)NC(=O)CSc1c2c(nc3ccccc13)CCCC2	-72*	-8%	-17%	-29%	3%
Cc1cccc(OCC(=O)Nc2ccc3c(c2)nc(CCN2CCN(c4ccccn4)CC2)n3C)c1	+	.	.	32µM*	6.3µM*
O=C(Nc1cccnc1)Nc1ccc(Br)cc1Cl	4	.	.	4%	11µM*
Cc1ccc(C)c(-c2ccc(=O)n(C(C)C(=O)Nc3ccccc3C(F)(F)F)n2)c1 (stereo unspecified)	25	-10%	-4%	-26%	.
CSc1ccc(CNC(=O)C(C)n2nc(C)c3c(C)n(-c4ccccc4)nc3c2=O)cc1 (stereo unspecified)	-62*	-9%	-13%	-23%	?
Cc1c(C(=O)O)oc2c1ccc1ccccc12	-9	i	-7%	-5%	-11%
CC1=NN(c2ccccc2)C(=O)/C1=C/C=C/C=C/N(C)C	-32	4%	79%	?	?
N#C/C(=C/c1ccc(-c2ccc(Br)cc2)o1)C(=O)NC1CCCCC1	?	?	?	-6%	14µM*
COc1ccc2c(c1)-c1nc(/N=C/c3ccccc3O)sc1CC2	7	-7%	-17%	-7%	10µM*
COc1ccccc1NC(=O)Cn1c(=O)n(Cc2ccco2)c(=O)c2oc3ccccc3c21	-5	-9%	-9%	?	.
O=CC(=O)c1ccc(Cl)cc1	.	-14%	-8%	.	.
Cc1nc(N/N=C\c2ccc3c(c2)OCO3)sc1C	98	16µM*	?	23%	13%
COc1ccc(/C=C/C(=O)N2CCc3c(cnc(C)c3CNS(=O)(=O)c3cccs3)C2)cc1	.	-26%	-15%	-7%	.
O=C(Nc1ccccc1F)Nc1cccnc1Cl	3	-12%	-6%	23%	-7%
C=CCn1c(SCC(=O)c2ccccc2)nnc1-c1cc2ccccc2o1	?	.	-28%	40µM*	?
CC(C)(C)C1CCc2nc(NC(=O)Cc3cn4ccsc4n3)sc2C1 (stereo unspecified)	15	.	?	41%	22µM*
Cc1cc(N/N=C/c2cccc(F)c2)nc(NCc2ccccc2)n1	8	?	?	6%	-23%
COc1cc(C2CC(=O)c3c([nH]c(C(=O)OCc4ccc(C)cc4)c3C)C2)cc(OC)c1OC (stereo unspecified)	-18	?	-29%[7.34 µM]	14µM*	.
COc1ccccc1CNC(=O)CCCn1c(=O)c2ccccc2n(Cc2ccc(C)cc2)c1=O	7	-16%	-13%	-10%	.
Cc1ccc(OCCC(=O)Nc2ccc(C)c(S(=O)(=O)N3CCOCC3)c2)cc1	0	.	.	2%	?
